{
  "source": "PubChem BioAssay (NCATS)",
  "key": {"[1]": {"tested_on": "Zika virus NS2B-NS3 protease (unlinked complex)", "experiment": "Primary screen GU Rhodamine qHTS for Zika virus inhibitors: Unlinked NS2B-NS3 protease assay (AID 1347159); also: nearly all actives have a fitted effect of over 60% in size", "settings": "Recombinant ZIKV NS2B-NS3 protease, Rhodamine110 substrate fluorescence; series mostly up to 107 µM", "in_short": "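Enzyme 25 nM in Tris-HCl pH 8.0 + 0.01% Tween 20; compounds up to 114 microM, 15 min RT dark; + Rhod110 substrate 1.5 microM; read t0 and 15 min; delta fluorescence → % inhibition → 4-parameter Hill fit.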"}, "[2]": {"tested_on": "Zika virus NS2B-NS3 protease", "experiment": "Primary screen GU AMC qHTS for Zika virus inhibitors (AID 1347154); also: nearly all actives have a fitted effect of over 70% in size", "settings": "Zika NS2B-NS3 unlinked protease, AMC fluorogenic substrate; series mostly up to 54.1 µM", "in_short": "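Fluorogenic AMC-substrate cleavage by noncovalent NS2B-NS3 protease complex (25 nM, pH 8.0 Tris buffer with Tween 20) followed for 15 minutes at room temperature (~20% conversion). Percent inhibition from ex340/em450 signal change, fitted by 4-parameter Hill equation.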"}},
  "note": "Results filed as inconclusive are left out. Where a call stands in place of a potency, no number is given. A number with no mark means an inactive call. Active and inactive are the calls of the source. Calls follow the shape of the dose curve; as a rule, active = well fitted curve in the direction sought with a large enough effect; inconclusive = small, poorly fitted or top-dose-only effect, or another doubt; inactive = no such curve, though single readings can be large; an effect the other way counts as inactive or inconclusive. Potency is read from the fitted curve at half-maximal effect.",
  "data": [
    {"smiles": "O=C1Nc2ccc(Cl)cc2[C@@](C#CC2CC2)(C(F)(F)F)O1", "values": [
      {"measurement": "Potency", "setting": "[1]", "result": "44.7 µM (active)"}
    ]},
    {"smiles": "Cc1cccc(Nc2cc(Cl)nc(SCC(=O)O)n2)c1C", "values": [
      {"measurement": "Potency", "setting": "[2]", "result": "inactive"},
      {"measurement": "Potency", "setting": "[1]", "result": "inactive"}
    ]},
    {"smiles": "CN1[C@@H]2CC[C@H]1CC(OC(=O)C(O)c1ccccc1)C2", "note": "(stereo partly drawn)", "values": [
      {"measurement": "Potency", "setting": "[2]", "result": "inactive"}
    ]},
    {"smiles": "C[C@@H]1CC[C@@]2(OC1)O[C@H]1C[C@H]3[C@@H]4CC[C@H]5C[C@@H](O)CC[C@]5(C)[C@H]4CC(=O)[C@]3(C)[C@H]1[C@@H]2C", "values": [
      {"measurement": "activity change, negative = inhibition", "setting": "[2]", "result": "-4.75% [at 4.99 µM]"}
    ]},
    {"smiles": "CCOC(=O)c1ccc(O)cc1", "values": [
      {"measurement": "Potency", "setting": "[2]", "result": "inactive"}
    ]},
    {"smiles": "Nc1nc2c(ncn2CCC(CO)CO)c(=O)[nH]1", "values": [
      {"measurement": "Potency", "setting": "[2]", "result": "inactive"},
      {"measurement": "Potency", "setting": "[1]", "result": "inactive"}
    ]},
    {"smiles": "Cn1c(=O)c2c(ncn2CC2OCCO2)n(C)c1=O", "values": [
      {"measurement": "Potency", "setting": "[2]", "result": "inactive"},
      {"measurement": "Potency", "setting": "[1]", "result": "inactive"}
    ]},
    {"smiles": "CCOc1ccc2ccccc2c1C(=O)N[C@@H]1C(=O)N2[C@@H]1SC(C)(C)[C@@H]2C(=O)O", "values": [
      {"measurement": "Potency", "setting": "[2]", "result": "inactive"},
      {"measurement": "Potency", "setting": "[1]", "result": "inactive"}
    ]},
    {"smiles": "CCCCCCCCCCCCOS(=O)(=O)O", "values": [
      {"measurement": "Potency", "setting": "[2]", "result": "inactive"}
    ]},
    {"smiles": "CCOC(CN1CCN(CC(C)C(=O)c2ccccc2)CC1)c1ccccc1", "note": "(stereo not drawn)", "values": [
      {"measurement": "Potency", "setting": "[2]", "result": "inactive"},
      {"measurement": "Potency", "setting": "[1]", "result": "inactive"}
    ]},
    {"smiles": "CN(N=O)C(=O)N[C@@H]1[C@@H](O)[C@H](O)[C@@H](CO)O[C@@H]1O", "values": [
      {"measurement": "Potency", "setting": "[2]", "result": "inactive"}
    ]},
    {"smiles": "CC/C=C(\\C(=O)N[C@@H]1C(=O)N2C(C(=O)OCOC(=O)C(C)(C)C)=C(COC(N)=O)CS[C@H]12)c1csc(N)n1", "values": [
      {"measurement": "Potency", "setting": "[2]", "result": "inactive"},
      {"measurement": "Potency", "setting": "[1]", "result": "inactive"}
    ]},
    {"smiles": "C[C@]12CC[C@@H]3c4ccc(O)cc4CC[C@H]3[C@@H]1CC[C@@H]2OC(=O)CCC1CCCC1", "values": [
      {"measurement": "Potency", "setting": "[1]", "result": "20 µM (active)"}
    ]},
    {"smiles": "COC(=O)[C@H]1[C@H]2C[C@@H]3c4[nH]c5cc(OC)ccc5c4CCN3C[C@H]2C[C@@H](OC(=O)COc2ccc(OC)cc2)[C@@H]1OC", "values": [
      {"measurement": "Potency", "setting": "[2]", "result": "inactive"}
    ]},
    {"smiles": "COc1ccc2[nH]c(S(=O)Cc3ncc(C)c(OC)c3C)nc2n1", "note": "(stereo not drawn)", "values": [
      {"measurement": "Potency", "setting": "[2]", "result": "inactive"},
      {"measurement": "Potency", "setting": "[1]", "result": "inactive"}
    ]},
    {"smiles": "Cc1ccc2nc(N)[nH]c(=O)c2c1Sc1ccncc1", "values": [
      {"measurement": "Potency", "setting": "[2]", "result": "inactive"},
      {"measurement": "Potency", "setting": "[1]", "result": "inactive"}
    ]},
    {"smiles": "CC(C)(C)C(=O)C(Oc1ccc(Cl)cc1)n1ccnc1", "note": "(stereo not drawn)", "values": [
      {"measurement": "Potency", "setting": "[2]", "result": "inactive"},
      {"measurement": "Potency", "setting": "[1]", "result": "inactive"}
    ]},
    {"smiles": "[Cl][In]([Cl])[Cl]", "values": [
      {"measurement": "Potency", "setting": "[2]", "result": "11.2 µM (active)"}
    ]},
    {"smiles": "CCOc1nc2cccc(C(=O)O)c2n1Cc1ccc(-c2ccccc2-c2nn[nH]n2)cc1", "values": [
      {"measurement": "Potency", "setting": "[2]", "result": "inactive"},
      {"measurement": "Potency", "setting": "[1]", "result": "inactive"}
    ]},
    {"smiles": "CCCCN1CCCC[C@H]1C(=O)Nc1c(C)cccc1C", "values": [
      {"measurement": "Potency", "setting": "[2]", "result": "inactive"},
      {"measurement": "Potency", "setting": "[1]", "result": "inactive"}
    ]},
    {"smiles": "COc1ccc2cc1Oc1ccc(cc1)C[C@H]1c3c(cc4c(c3Oc3cc5c(cc3OC)CCN(C)[C@@H]5C2)OCO4)CCN1C", "values": [
      {"measurement": "Potency", "setting": "[2]", "result": "inactive"},
      {"measurement": "Potency", "setting": "[1]", "result": "inactive"}
    ]}
  ]
}
